{
  "source": "the antibiotic and cytotoxicity screens of Wong et al. (2023)",
  "note": "About 3,300 (8.5%) of roughly 39,000 compounds were called active. The list comes from a sample in which actives are over-represented; it also holds similar structures and randomly drawn compounds.",
  "data": [
    {"system": "HepG2", "assay": "cytotoxicity call (relative viability < 0.9)", "details": "10 µM", "values": [
      {"smiles": "C[C@@H]1CN([C@@H](C)CO)C(=O)c2cc(NC(=O)NC3CCCCC3)ccc2O[C@H]1CN(C)Cc1ccc(Oc2ccccc2)cc1", "cytotoxicity call": "inactive"},
      {"smiles": "C/C=C/c1cccc(-c2nc(C(=O)NCc3cccc(OC)c3)cc3c2[C@@H](CCO)N([S@](=O)C(C)(C)C)C3)c1", "cytotoxicity call": "inactive"},
      {"smiles": "COc1cccc(S(=O)(=O)Nc2ccc3c(c2)C(=O)N(C)C[C@@H](OC)[C@@H](C)CN(C(=O)Cc2cccnc2)[C@@H](C)CO3)c1", "cytotoxicity call": "inactive"},
      {"smiles": "C[C@@H]1CCCCO[C@H](CN(C)S(C)(=O)=O)[C@H](C)CN([C@@H](C)CO)C(=O)c2cc(N(C)C)ccc2O1", "cytotoxicity call": "inactive"},
      {"smiles": "C[C@@H]1CCCCO[C@H](CN(C)S(=O)(=O)c2ccc(Cl)cc2)[C@@H](C)CN([C@H](C)CO)C(=O)c2cc(NC(=O)Nc3ccc(C(F)(F)F)cc3)ccc2O1", "cytotoxicity call": "active"},
      {"smiles": "COCC#Cc1ccc2c(c1)O[C@H](CN(C)S(=O)(=O)c1ccc(C)cc1)[C@@H](C)CN([C@H](C)CO)S2(=O)=O", "cytotoxicity call": "inactive"},
      {"smiles": "COc1ccc(NC(=O)N(C)C[C@H]2OCCCC[C@H](C)Oc3ccc(NS(=O)(=O)c4ccc(OC)cc4)cc3C(=O)N([C@H](C)CO)C[C@@H]2C)cc1", "cytotoxicity call": "inactive"},
      {"smiles": "C[C@H](CO)N1C[C@H](C)[C@@H](CN(C)Cc2ccc(C(F)(F)F)cc2)OCCCC[C@H](C)Oc2ccc(NC(=O)Nc3ccc(C(F)(F)F)cc3)cc2C1=O", "cytotoxicity call": "inactive"},
      {"smiles": "C[C@@H]1CCCCO[C@H](CN(C)CC2CC2)[C@H](C)CN([C@@H](C)CO)C(=O)c2cc(NC(=O)Nc3ccc(F)cc3)ccc2O1", "cytotoxicity call": "inactive"},
      {"smiles": "CC(C)CC#Cc1ccc2c(c1)O[C@H](CN(C)S(=O)(=O)c1cccc(F)c1)[C@H](C)CN([C@@H](C)CO)S2(=O)=O", "cytotoxicity call": "active"},
      {"smiles": "CC(C)NC(=O)Nc1ccc2c(c1)C(=O)N([C@H](C)CO)C[C@@H](C)[C@H](CN(C)Cc1ccc(Cl)c(Cl)c1)OCCCC[C@@H](C)O2", "cytotoxicity call": "active"},
      {"smiles": "C[C@H](CO)N1C[C@H](C)[C@H](CN(C)C)OCCCC[C@H](C)Oc2ccc(NC(=O)Nc3cccc4ccccc34)cc2C1=O", "cytotoxicity call": "inactive"},
      {"smiles": "C[C@@H]1CCCCO[C@H](CN(C)Cc2ccc(C(F)(F)F)cc2)[C@@H](C)CN([C@H](C)CO)C(=O)c2cc(NC(=O)Nc3ccc4c(c3)OCO4)ccc2O1", "cytotoxicity call": "active"},
      {"smiles": "CCS(=O)(=O)Nc1ccc2c(c1)C(=O)N(C)[C@H]1CC[C@H](CC(=O)NCc3ccc(OC)cc3)O[C@@H]1CO2", "cytotoxicity call": "inactive"},
      {"smiles": "CO[C@H]1CN(C)C(=O)c2ccc(NC(=O)NC(C)C)cc2OC[C@@H](C)N(Cc2ccc(-c3ccccn3)cc2)C[C@@H]1C", "cytotoxicity call": "inactive"},
      {"smiles": "C[C@@H]1CN([C@H](C)CO)C(=O)c2cc(NS(=O)(=O)c3ccc(F)cc3)ccc2O[C@@H]1CN(C)S(=O)(=O)c1ccccc1", "cytotoxicity call": "inactive"},
      {"smiles": "C[C@@H]1CCCCO[C@H](CN(C)S(=O)(=O)c2ccccc2)[C@H](C)CN([C@H](C)CO)C(=O)c2cc(NS(=O)(=O)c3cn(C)cn3)ccc2O1", "cytotoxicity call": "inactive"},
      {"smiles": "C[C@H](CO)N1C[C@H](C)[C@@H](CN(C)C(=O)Cc2cccnc2)Oc2cc(-c3cncnc3)ccc2S1(=O)=O", "cytotoxicity call": "inactive"},
      {"smiles": "CC(C)CC#Cc1ccc2c(c1)O[C@H](CN(C)C(=O)Cc1ccncc1)[C@H](C)CN([C@@H](C)CO)S2(=O)=O", "cytotoxicity call": "inactive"},
      {"smiles": "C=CCCN(CC#C[C@H]1Oc2ccccc2S(=O)(=O)N2CCC[C@@H]12)S(=O)(=O)c1ccc(C)cc1", "cytotoxicity call": "active"},
      {"smiles": "Cc1noc(C)c1NC(=O)Nc1ccc2c(c1)C(=O)N([C@H](C)CO)C[C@@H](C)[C@H](CN(C)C(=O)Nc1ccc(C(F)(F)F)cc1)OCCCC[C@@H](C)O2", "cytotoxicity call": "inactive"},
      {"smiles": "COC(=O)c1c2oc(c1C(=O)OC)C(=O)N[C@@H](Cc1ccccc1)Cn1cc(nn1)CNC(=O)[C@@H](Cc1ccccc1)NC(=O)N[C@@H](CO)CC2", "cytotoxicity call": "inactive"},
      {"smiles": "COc1ccc(CN(C)C[C@H]2OCCCC[C@@H](C)Oc3ccc(NS(=O)(=O)c4ccc(Cl)cc4)cc3C(=O)N([C@@H](C)CO)C[C@@H]2C)cc1", "cytotoxicity call": "inactive"},
      {"smiles": "C[C@@H]1CN([C@@H](C)CO)S(=O)(=O)c2ccc(C#C[C@@H](C)O)cc2O[C@H]1CN(C)C(=O)CN(C)C", "cytotoxicity call": "inactive"},
      {"smiles": "COc1ccccc1S(=O)(=O)N[C@H]1C=C[C@H](CC(=O)N2CCOCC2)O[C@@H]1CO", "cytotoxicity call": "inactive"},
      {"smiles": "O=c1nc2[nH][nH]cc-2c(=O)[nH]1", "cytotoxicity call": "inactive"},
      {"smiles": "COc1ccc(COC[C@]23N=C4SCCCN4[C@H](c4ccccc4O2)[C@H]3COC(=O)c2ccccc2)cc1", "cytotoxicity call": "inactive"},
      {"smiles": "COc1ccc(S(=O)(=O)Nc2cccc3c2O[C@@H](CN(C)S(=O)(=O)c2ccc(F)cc2)[C@H](C)CN([C@@H](C)CO)C3=O)cc1", "cytotoxicity call": "inactive"},
      {"smiles": "COc1ccc(CN(C)C[C@@H]2Oc3ccc(NC(=O)CCCN(C)C)cc3C(=O)N([C@H](C)CO)C[C@H]2C)cc1", "cytotoxicity call": "inactive"},
      {"smiles": "C[C@@H]1CN([C@H](C)CO)C(=O)c2cc(NC(=O)CCC(F)(F)F)ccc2O[C@@H](C)CCCCO[C@@H]1CN(C)S(=O)(=O)c1ccc(Cl)cc1", "cytotoxicity call": "inactive"},
      {"smiles": "C[C@@H]1CN([C@@H](C)CO)C(=O)c2cccc(NC(=O)Nc3ccc(C(F)(F)F)cc3)c2O[C@H]1CN(C)S(=O)(=O)c1ccc(Cl)cc1", "cytotoxicity call": "inactive"},
      {"smiles": "C[C@@H]1CCCCO[C@@H](CN(C)Cc2ccncc2)[C@@H](C)CN([C@H](C)CO)C(=O)c2cc(NC(=O)Nc3ccc(C(F)(F)F)cc3)ccc2O1", "cytotoxicity call": "active"},
      {"smiles": "C[C@H]1CN([C@@H](C)CO)C(=O)c2cc(-c3ccc(C#N)cc3)cnc2O[C@@H]1CN(C)C(=O)Nc1ccc(C(F)(F)F)cc1", "cytotoxicity call": "inactive"},
      {"smiles": "C[C@@H]1CCCCO[C@H](CN(C)S(=O)(=O)c2ccc(F)cc2)[C@H](C)CN([C@@H](C)CO)C(=O)c2cc(NC(=O)NC3CCCCC3)ccc2O1", "cytotoxicity call": "inactive"},
      {"smiles": "COc1cccc(NC(=O)N(C)C[C@@H]2Oc3cc(C#CC4(O)CCCC4)ccc3S(=O)(=O)N([C@H](C)CO)C[C@@H]2C)c1", "cytotoxicity call": "inactive"},
      {"smiles": "COc1ccccc1S(=O)(=O)N[C@H]1CC[C@@H](CCNC(=O)C2CCOCC2)O[C@H]1CO", "cytotoxicity call": "inactive"},
      {"smiles": "COc1ccc(CN(C)C[C@H]2Oc3c(NC(=O)Nc4ccc(C(F)(F)F)cc4)cccc3C(=O)N([C@H](C)CO)C[C@@H]2C)cc1", "cytotoxicity call": "inactive"},
      {"smiles": "CC1(C)C=Cc2c(c3c(c4c(=O)c(-c5ccc(O)c(O)c5)coc24)OC(C)(C)CC3)O1", "cytotoxicity call": "active"},
      {"smiles": "CCOC(=O)[C@@H](N)Cc1ccc(O)c(O)c1", "cytotoxicity call": "inactive"},
      {"smiles": "C[C@@H]1CCCCO[C@H](CN(C)Cc2ccc(C(F)(F)F)cc2)[C@@H](C)CN([C@H](C)CO)C(=O)c2cc(NS(=O)(=O)c3cn(C)cn3)ccc2O1", "cytotoxicity call": "inactive"},
      {"smiles": "C[C@@H]1CN([C@H](C)CO)S(=O)(=O)c2ccc(C3=CCCCC3)cc2O[C@@H]1CN(C)C(=O)C1CCOCC1", "cytotoxicity call": "inactive"},
      {"smiles": "C[C@H](CO)N1C[C@H](C)[C@@H](CN(C)C(=O)CCC(F)(F)F)OCCCC[C@H](C)Oc2ccc(NC(=O)C3CCCCC3)cc2C1=O", "cytotoxicity call": "inactive"},
      {"smiles": "C[C@H]1CN([C@@H](C)CO)C(=O)c2cccc(NC(=O)c3nc4ccccc4s3)c2O[C@@H]1CN(C)C(=O)Nc1ccc(F)cc1", "cytotoxicity call": "inactive"},
      {"smiles": "C[C@H]1CN([C@@H](C)CO)C(=O)c2cc(NC(=O)Nc3ccc4c(c3)OCO4)ccc2O[C@H]1CN(C)Cc1ccc(-c2ccccc2)cc1", "cytotoxicity call": "inactive"},
      {"smiles": "O=C(/C=C/c1ccc(O)c(O)c1)O[C@@H]1C[C@](OC(=O)/C=C/c2ccc(O)c(O)c2)(C(=O)O)C[C@@H](O)[C@H]1O", "cytotoxicity call": "inactive"},
      {"smiles": "C[C@H]1CCCCO[C@H](CN(C)CC2CCCCC2)[C@@H](C)CN([C@@H](C)CO)C(=O)c2cc(NC(=O)C3CCCCC3)ccc2O1", "cytotoxicity call": "active"},
      {"smiles": "C[C@@H]1CCCCO[C@@H](CN(C)C(=O)CCC(F)(F)F)[C@@H](C)CN([C@H](C)CO)C(=O)c2cc(NC(=O)Nc3ccccc3)ccc2O1", "cytotoxicity call": "inactive"},
      {"smiles": "C[C@H]1CN([C@@H](C)CO)C(=O)CCCn2nncc2CO[C@H]1CN(C)S(=O)(=O)c1ccc(Cl)cc1", "cytotoxicity call": "active"}
    ]}
  ]
}
